Experimental findings from PubChem BioAssay AID602429 (Sanford-Burnham Center for Chemical Genomics, 2012) are described below.

Molecules are shown by their SMILES. The whole screen tested about 360,000 compounds, of which about 1,200 (0.33%) were called active. Rule as the data show it: active = inhibition above about 37%; inactive = the rest. The entries come from a sample that favours actives as a whole.

Chain of Small ubiquitin-related modifier 1 (Homo sapiens) (P63165 whole entry, looked up): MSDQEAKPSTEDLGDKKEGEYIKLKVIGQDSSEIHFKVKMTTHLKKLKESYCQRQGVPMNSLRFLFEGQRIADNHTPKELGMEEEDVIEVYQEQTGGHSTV

The test addresses Small ubiquitin-related modifier 1 (Homo sapiens) (UniProt P63165). Briefly: modulators of SUMO1 protein-protein interactions, primary screen, biochemical, uHTS (AID 602429). The following applies: SUMO1 binding to a labelled peptide, TR-FRET, 1 h; at 20 µM; hits give high values. On the technique in general: Time-resolved FRET reads energy transfer from a long-lived donor to a nearby acceptor.
Take `COc1ccc(N2C(=O)/C(=C/c3ccco3)C(=O)NC2=S)cc1`: the inhibition is 88.7% (active). The figure for `CCCn1c(C(=O)c2ccccc2OC)nc2ccccc21` is -1.49% (inactive). The figure for `C[C@H]1CN([C@@H](C)CO)C(=O)CCCn2nncc2CO[C@H]1CN(C)C(=O)Oc1cccc2ccccc12` is 0.0734% (inactive); for `O=C1NC(=O)C(CCOc2ccccc2)(CCc2ccccc2)C(=O)N1` it is -4.22% (inactive).

With `COC(=O)C1=C(c2cc3ccccc3s2)C[C@@H]2CC[C@H]1N2C(=O)NCc1cccc2ccccc12`, the inhibition is 5.43% (inactive). The value for `COc1cccc(N2C(=O)NC(=O)/C(=C\c3ccc([N+](=O)[O-])s3)C2=O)c1` was 38.1% (active). The value for `C=C(C)C1(CCCC)C(=O)NC(=S)NC1=O` was 6.06% (inactive); that for `Cc1nn(Cc2ccccc2Cl)c(Cl)c1C(=O)OC(C(=O)NC(N)=O)C(C)C` (stereo not given) was -1.52% (inactive); that for `CC(=O)N(C1=NCCCS1)c1ccccc1F` was -2.29% (inactive). The value for `CCCCCn1c(=O)c(C(=O)Nc2c(C)n(C)n(-c3ccccc3)c2=O)c(O)c2ccccc21` was 4.99% (inactive).

For orientation: inhibition means the relative decrease from the control value, in per cent.
